Test results: the supplement of paper PMC10849652
The full data set covers some 8,800 targets. This sample favours those with a hit. About 0.5% of all pairs of compound and target were hits.

What follows are targets tested with CCN(CCCOc1ccc2c(Nc3cc(CC(=O)Nc4cccc(F)c4)[nH]n3)ncnc2c1)CCOP(=O)(O)O [barasertib] (assay: log2 fold change, soluble protein after heating vs DMSO (PISA); higher = thermal stabilisation; K562 lysate, 10 uM; active = over 0.2 and 3.5 SD of the protein, either way, in both replicates (recomputed)).
Procedure, shortened: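 K562 pellets were dounce-homogenised in PBS pH 7.4 with 1 mM MgCl2, and the crude extract at 1 mg/mL protein was treated with 10 μM compound for 30 min. Aliquots were heated for 3 min across 48°C-58°C, pooled, and brought to 0.5% NP-40 at 4°C; soluble protein was the supernatant after 21,000xg for 90 min. Soluble protein was quantified by TMTpro 16plex LC-MS/MS with channel sums equalised, and reported as log2 fold change in thermal stability against DMSO controls, with values from duplicates.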

UniProt Q96AB3, sequence (Q96AB3 whole entry, looked up): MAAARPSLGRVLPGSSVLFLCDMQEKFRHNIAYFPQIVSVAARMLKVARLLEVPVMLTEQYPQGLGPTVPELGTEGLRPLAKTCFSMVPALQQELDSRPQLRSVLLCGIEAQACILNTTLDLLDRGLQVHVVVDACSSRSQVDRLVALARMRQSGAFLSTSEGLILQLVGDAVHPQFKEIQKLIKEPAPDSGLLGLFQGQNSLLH
UniProt Q9Y6M1, sequence (Q9Y6M1 whole entry, looked up): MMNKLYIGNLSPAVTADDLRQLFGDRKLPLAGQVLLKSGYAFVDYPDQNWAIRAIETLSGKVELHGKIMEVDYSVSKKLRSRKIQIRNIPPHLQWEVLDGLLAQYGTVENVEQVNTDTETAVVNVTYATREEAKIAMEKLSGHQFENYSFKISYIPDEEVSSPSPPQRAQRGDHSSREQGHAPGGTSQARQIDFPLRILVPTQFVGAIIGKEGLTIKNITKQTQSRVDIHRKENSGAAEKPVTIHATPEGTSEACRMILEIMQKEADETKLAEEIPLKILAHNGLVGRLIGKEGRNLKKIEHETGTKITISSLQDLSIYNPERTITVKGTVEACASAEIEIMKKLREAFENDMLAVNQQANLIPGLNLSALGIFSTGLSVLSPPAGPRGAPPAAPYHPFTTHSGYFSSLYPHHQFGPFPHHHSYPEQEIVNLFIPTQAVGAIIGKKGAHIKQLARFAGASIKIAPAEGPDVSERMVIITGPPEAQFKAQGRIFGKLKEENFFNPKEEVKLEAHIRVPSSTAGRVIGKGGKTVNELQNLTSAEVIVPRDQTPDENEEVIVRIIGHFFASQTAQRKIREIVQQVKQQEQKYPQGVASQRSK
UniProt Q99714, sequence (Q99714 whole entry, looked up): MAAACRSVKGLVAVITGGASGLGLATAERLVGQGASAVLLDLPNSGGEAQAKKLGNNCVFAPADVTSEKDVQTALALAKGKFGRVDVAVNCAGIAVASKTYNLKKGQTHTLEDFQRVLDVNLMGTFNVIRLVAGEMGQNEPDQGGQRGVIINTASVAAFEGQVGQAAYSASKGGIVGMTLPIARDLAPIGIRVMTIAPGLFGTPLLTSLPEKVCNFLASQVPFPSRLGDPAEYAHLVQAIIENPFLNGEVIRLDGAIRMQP
UniProt P12081, sequence (P12081 whole entry, looked up): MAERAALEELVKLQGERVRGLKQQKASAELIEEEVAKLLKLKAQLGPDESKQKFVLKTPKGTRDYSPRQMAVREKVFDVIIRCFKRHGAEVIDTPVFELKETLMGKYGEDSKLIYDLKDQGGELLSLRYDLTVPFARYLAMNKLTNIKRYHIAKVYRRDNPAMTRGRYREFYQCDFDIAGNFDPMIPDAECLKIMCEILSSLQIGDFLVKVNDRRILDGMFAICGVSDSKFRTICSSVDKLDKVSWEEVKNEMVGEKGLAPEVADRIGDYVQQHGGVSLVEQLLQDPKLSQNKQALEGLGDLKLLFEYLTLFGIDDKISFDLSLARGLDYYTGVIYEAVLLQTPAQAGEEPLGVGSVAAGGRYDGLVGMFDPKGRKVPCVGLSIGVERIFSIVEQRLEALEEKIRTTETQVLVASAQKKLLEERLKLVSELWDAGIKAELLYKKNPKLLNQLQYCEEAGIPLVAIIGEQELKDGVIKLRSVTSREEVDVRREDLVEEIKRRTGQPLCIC
UniProt Q68CZ6, sequence (Q68CZ6 whole entry, looked up): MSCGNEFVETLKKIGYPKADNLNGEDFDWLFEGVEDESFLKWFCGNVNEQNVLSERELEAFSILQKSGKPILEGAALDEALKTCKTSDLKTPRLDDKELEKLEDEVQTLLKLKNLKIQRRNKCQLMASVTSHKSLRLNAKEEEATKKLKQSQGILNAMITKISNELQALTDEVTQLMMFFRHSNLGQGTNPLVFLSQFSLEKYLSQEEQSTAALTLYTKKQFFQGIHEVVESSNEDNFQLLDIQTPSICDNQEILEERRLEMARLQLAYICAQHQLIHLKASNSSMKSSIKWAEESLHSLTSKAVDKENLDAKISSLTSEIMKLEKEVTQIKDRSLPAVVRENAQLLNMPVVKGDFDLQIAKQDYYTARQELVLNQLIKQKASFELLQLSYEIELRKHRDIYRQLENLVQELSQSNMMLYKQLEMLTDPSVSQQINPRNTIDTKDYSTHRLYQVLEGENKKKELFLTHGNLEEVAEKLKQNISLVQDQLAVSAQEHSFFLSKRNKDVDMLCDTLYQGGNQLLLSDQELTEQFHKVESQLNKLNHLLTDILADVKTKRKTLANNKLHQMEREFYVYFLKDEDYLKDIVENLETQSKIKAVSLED
UniProt Q8NC54, sequence (Q8NC54 whole entry, looked up): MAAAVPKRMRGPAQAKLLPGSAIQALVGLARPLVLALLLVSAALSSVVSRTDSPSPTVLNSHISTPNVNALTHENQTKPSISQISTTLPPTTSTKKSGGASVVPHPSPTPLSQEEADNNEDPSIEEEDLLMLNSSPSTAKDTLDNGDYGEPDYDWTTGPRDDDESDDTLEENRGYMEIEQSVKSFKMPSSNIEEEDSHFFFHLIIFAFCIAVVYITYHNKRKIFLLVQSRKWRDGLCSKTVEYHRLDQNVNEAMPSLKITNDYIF
UniProt Q92759, sequence (Q92759 whole entry, looked up): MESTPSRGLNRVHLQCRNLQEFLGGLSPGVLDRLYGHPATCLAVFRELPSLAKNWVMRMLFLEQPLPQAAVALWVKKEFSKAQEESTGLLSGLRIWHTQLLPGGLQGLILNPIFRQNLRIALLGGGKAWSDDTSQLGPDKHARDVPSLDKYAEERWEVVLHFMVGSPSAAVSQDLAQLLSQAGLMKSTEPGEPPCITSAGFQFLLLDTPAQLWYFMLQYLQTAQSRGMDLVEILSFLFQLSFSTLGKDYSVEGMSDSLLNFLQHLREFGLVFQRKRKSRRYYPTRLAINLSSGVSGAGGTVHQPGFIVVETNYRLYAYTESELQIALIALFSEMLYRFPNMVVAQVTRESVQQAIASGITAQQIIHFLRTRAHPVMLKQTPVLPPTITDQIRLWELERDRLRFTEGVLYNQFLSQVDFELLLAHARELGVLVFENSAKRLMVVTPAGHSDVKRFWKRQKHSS
UniProt P19367, sequence (P19367 whole entry, looked up): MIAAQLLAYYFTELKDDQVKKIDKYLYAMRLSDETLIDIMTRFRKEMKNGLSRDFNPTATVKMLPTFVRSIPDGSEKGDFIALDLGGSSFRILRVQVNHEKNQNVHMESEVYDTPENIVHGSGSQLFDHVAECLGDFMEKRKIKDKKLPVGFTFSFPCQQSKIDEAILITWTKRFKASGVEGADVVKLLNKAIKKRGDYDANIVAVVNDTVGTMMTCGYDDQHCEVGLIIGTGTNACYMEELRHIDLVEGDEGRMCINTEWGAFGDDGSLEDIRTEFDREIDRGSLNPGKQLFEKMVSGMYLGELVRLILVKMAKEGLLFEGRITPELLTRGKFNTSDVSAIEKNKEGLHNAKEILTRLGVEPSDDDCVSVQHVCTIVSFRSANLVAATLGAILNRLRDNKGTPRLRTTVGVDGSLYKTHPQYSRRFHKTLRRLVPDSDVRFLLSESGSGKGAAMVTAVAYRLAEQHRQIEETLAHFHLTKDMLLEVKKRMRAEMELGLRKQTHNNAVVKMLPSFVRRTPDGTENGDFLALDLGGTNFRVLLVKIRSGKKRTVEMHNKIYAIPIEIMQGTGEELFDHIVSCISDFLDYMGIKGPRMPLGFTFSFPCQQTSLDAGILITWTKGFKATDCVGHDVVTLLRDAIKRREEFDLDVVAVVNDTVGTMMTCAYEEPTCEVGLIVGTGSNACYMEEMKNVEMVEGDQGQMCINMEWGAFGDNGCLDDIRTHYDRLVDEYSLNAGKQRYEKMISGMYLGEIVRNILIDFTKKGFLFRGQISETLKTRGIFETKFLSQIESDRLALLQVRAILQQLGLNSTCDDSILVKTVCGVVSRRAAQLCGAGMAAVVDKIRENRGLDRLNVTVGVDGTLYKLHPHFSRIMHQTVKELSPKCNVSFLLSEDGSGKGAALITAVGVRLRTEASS
UniProt P04792, sequence (P04792 whole entry, looked up): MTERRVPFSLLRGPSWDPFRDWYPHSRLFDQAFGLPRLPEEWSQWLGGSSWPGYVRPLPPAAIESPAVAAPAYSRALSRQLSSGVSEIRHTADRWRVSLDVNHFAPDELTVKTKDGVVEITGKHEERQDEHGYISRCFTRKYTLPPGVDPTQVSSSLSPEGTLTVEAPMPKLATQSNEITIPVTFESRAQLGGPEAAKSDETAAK
UniProt P32780, sequence (P32780 whole entry, looked up): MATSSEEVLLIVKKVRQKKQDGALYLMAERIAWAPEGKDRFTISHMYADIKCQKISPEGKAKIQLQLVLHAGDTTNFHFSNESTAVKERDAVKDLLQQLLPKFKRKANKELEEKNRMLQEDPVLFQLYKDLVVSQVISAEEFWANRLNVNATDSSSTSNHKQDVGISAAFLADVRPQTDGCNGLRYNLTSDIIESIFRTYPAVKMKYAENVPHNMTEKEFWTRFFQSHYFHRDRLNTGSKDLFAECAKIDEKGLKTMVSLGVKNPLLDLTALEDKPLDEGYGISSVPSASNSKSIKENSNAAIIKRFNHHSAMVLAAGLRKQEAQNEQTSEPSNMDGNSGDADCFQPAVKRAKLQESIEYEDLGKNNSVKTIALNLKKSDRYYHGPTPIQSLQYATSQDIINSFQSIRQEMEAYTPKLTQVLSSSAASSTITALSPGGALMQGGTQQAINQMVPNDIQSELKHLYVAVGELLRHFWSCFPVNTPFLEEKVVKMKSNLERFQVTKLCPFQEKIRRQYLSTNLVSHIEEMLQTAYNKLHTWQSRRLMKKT
UniProt Q9P2X3, sequence (Q9P2X3 whole entry, looked up): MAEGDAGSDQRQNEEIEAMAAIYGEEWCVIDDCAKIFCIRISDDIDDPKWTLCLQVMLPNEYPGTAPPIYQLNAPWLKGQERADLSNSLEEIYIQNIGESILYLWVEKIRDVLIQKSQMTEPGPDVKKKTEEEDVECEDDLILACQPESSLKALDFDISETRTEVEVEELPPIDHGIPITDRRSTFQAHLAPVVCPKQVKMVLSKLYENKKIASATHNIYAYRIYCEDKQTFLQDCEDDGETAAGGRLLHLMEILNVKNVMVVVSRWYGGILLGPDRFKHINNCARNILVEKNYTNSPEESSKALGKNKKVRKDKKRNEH

log2 fold change, inactive:
GTF2H4 (UniProt Q92759) 0.039
GSTZ1 (UniProt G3V4T6) 0.018
HDAC2 (UniProt Q92769) 0.009
HEATR6 (UniProt Q6AI08) 0.109
H4C1 (UniProt P62805) 0.079
HECTD3 (UniProt Q5T447) -0.039
KCT2 (UniProt Q8NC54) 0.127
GPX4 (UniProt P36969) -0.002
IARS2 (UniProt Q9NSE4) 0.037
GTF2H1 (UniProt P32780) 0.014
GSTM4 (UniProt Q03013) -0.044
IMPACT (UniProt Q9P2X3) -0.014
IGF2BP2 (UniProt Q9Y6M1) -0.005
GON4L (UniProt Q3T8J9) 0.097
HK1 isoform 2 (UniProt P19367) 0.012
GTF2I (UniProt P78347) 0.034
KEAP1 (UniProt Q14145) 0.01
ISOC2 (UniProt Q96AB3) -0.12
HSD17B10 (UniProt Q99714) -0.021
IRAK4 (UniProt Q9NWZ3) 0.107
IMMT (UniProt Q16891) 0.004
IARS (UniProt P41252) 0.026
IMPDH2 (UniProt P12268) -0.056
GNE isoform 2 (UniProt Q9Y223) 0.03
GTPBP2 (UniProt Q9BX10) 0.034
HSPB1 (UniProt P04792) 0.019
INTS1 (UniProt Q8N201) -0.01
HSPA8 (UniProt P11142) -0.035
HAUS3 (UniProt Q68CZ6) 0.006
GRB10 (UniProt Q13322) 0.054
HARS (UniProt P12081) -0.031
GMIP (UniProt Q9P107) -0.024
HK2 (UniProt P52789) 0.009
IRAK1 (UniProt P51617) -0.01
GSTCD (UniProt Q8NEC7) -0.039
HDAC3 (UniProt O15379) -0.038
